Test results reported in PubChem BioAssay (Tox21).
“And” between values parts separate entries of the source, which are not always exact repeats. Equal values may be shown once. Records with an inconclusive call do not appear. The source made the active and inactive calls. Unless noted, the call rests on the fitted dose curve; in most records, active means well fitted curve in the direction sought with a large enough effect in the repeat runs; inconclusive means weak or mixed curves; inactive means no such curve, though single readings can be large; an effect the other way counts as inactive or inconclusive.

Experiments:
[1] = qHTS assay to identify small molecule antagonists of the glucocorticoid receptor (GR) signaling pathway - cell viability counter screen (AID 720693); further: nearly all actives have a fitted effect of over 55% in size
[2] = qHTS assay for identifying genotoxic compounds that show differential cytotoxicity against isogenic chicken DT40 cell lines with known DNA damage response pathways - wild type cell line (AID 743012); further: nearly all actives have a fitted effect of over 60% in size; further: potency means the concentration at half of the fitted maximal effect
Outline: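 Endpoint: CellTiter-Glo luminescence, 30 min RT. Cells: wild type DT40, 300/well. Exposure: compounds in DMSO, 40 h, 37 C/5% CO2, after ~0.5 h pre-incubation.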

[3] = qHTS assay for identifying genotoxic compounds that show differential cytotoxicity against isogenic chicken DT40 cell lines with known DNA damage response pathways - Rev3 mutant cell line (AID 743014); further: nearly all actives have a fitted effect of over 55% in size; further: potency means the concentration at half of the fitted maximal effect
[4] = qHTS assay for identifying genotoxic compounds that show differential cytotoxicity against isogenic chicken DT40 cell lines with known DNA damage response pathways - Rad54/Ku70 mutant cell line (AID 743015); further: nearly all actives have a fitted effect of over 60% in size; further: potency means the concentration at half of the fitted maximal effect
[5] = qHTS assay to identify small molecule antagonists of the androgen receptor (AR) signaling pathway - cell viability counter screen (AID 743033; further: nearly all actives have a fitted effect of over 45% in size)
[6] = qHTS assay to identify small molecule antagonists of the androgen receptor (AR) signaling pathway using the MDA cell line - cell viability counter screen (AID 743041; further: nearly all actives have a fitted effect of over 45% in size)
Outline: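 In this qHTS counter assay, fluorescence intensity after CellTiter-Fluor addition indicated viability of MDA-kb2 AR-luc cells given compounds and R1881 for 16 h at 37C.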

[7] = qHTS assay to identify small molecule antagonists of the thyroid receptor (TR) signaling pathway - cell viability counter screen (AID 743064); further: nearly all actives have a fitted effect of over 50% in size; further: potency means the concentration at half of the fitted maximal effect
Outline: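 GH3.TRE-Luc rat pituitary cells carrying a TRE-luciferase reporter were treated with compound plus 1 nM T3 (final) for 23.5 h at 37 °C. Viability was then read in the same wells by CellTiter-Fluor fluorescence after a further 30 min.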

[8] = qHTS assay to identify small molecule antagonists of the thyroid receptor (TR) signaling pathway (AID 743065); further: nearly all actives have a fitted effect of over 55% in size; further: potency means the concentration at half of the fitted maximal effect
Outline: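 GH3.TRE-Luc rat pituitary cells carrying two TR response elements driving luciferase were plated for 4 h, given compound plus 1 nM T3 (final), and incubated 23.5 h at 37 C. ONE-Glo luminescence measured reporter inhibition; CellTiter-Fluor fluorescence tracked cytotoxicity.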

[9] = test system: thyroid hormone receptor (rat, GH3 cells); assay: qHTS assay to identify small molecule agonists of the thyroid receptor (TR) signaling pathway (AID 743066; calls by dose curve)
[10] = target: Estrogen receptor (Homo sapiens) (UniProt P03372); assay: qHTS assay to identify small molecule antagonists of the estrogen receptor alpha (ER-alpha) signaling pathway (AID 743069; active means well fitted curve in the direction sought with a large enough effect in the signal ratio in the repeat runs, not every such curve was filed as active; the % refers to the signal ratio)
Chain of Estrogen receptor (Homo sapiens) (P03372 whole entry, looked up): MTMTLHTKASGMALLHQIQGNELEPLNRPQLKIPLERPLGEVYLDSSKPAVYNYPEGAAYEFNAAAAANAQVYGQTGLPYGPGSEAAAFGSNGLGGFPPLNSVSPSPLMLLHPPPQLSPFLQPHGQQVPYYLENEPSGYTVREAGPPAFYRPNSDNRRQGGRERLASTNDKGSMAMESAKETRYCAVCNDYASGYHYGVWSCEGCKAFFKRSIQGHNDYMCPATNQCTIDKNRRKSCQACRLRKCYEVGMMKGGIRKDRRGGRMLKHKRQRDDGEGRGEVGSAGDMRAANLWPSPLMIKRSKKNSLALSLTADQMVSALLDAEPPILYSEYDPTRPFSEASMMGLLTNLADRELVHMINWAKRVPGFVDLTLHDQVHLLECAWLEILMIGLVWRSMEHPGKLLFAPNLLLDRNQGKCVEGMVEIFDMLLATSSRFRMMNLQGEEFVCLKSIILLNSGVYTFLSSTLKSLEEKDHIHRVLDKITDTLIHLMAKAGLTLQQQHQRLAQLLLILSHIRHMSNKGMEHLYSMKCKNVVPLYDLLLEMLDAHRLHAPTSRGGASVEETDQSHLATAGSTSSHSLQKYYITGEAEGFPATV
Outline: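 A 17beta-estradiol challenge was applied right after compound transfer to ER-alpha-UAS-bla HEK293 cells previously kept in charcoal-stripped serum. Plates stood 18 hr at 37C and 5% CO2; fluorescence was read following 2 hr FRET substrate loading at room temperature.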

[11] = qHTS assay to identify small molecule antagonists of the estrogen receptor alpha (ER-alpha) signaling pathway - cell viability counter screen (AID 743074; calls by dose curve;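 further: HEK293 cells carrying ER-alpha-UAS-bla reporter stimulated with 17beta-estradiol; nearly all actives have a fitted effect of over 45% in size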)
[12] = target: Estrogen receptor (Homo sapiens) (UniProt P03372); assay: qHTS assay to identify small molecule agonists of the estrogen receptor alpha (ER-alpha) signaling pathway (AID 743075; calls by dose curve)
[13] = target: Estrogen receptor (Homo sapiens) (UniProt P03372); assay: qHTS assay to identify small molecule agonists of the estrogen receptor alpha (ER-alpha) signaling pathway using the BG1 cell line (AID 743079); further: nearly all actives have a fitted effect of over 20% in size
[14] = qHTS assay to identify small molecule antagonists of the estrogen receptor alpha (ER-alpha) signaling pathway using the BG1 cell line (AID 743080; calls by dose curve; further: series mostly up to about 70 µM; nearly all actives have a fitted effect of over 25% in size)
Outline: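 Antagonist mode: compounds in DMSO were pinned onto BG1-Luc-4E2 cells alongside 17beta-estradiol agonist, incubated 21.5 h, and ERE-driven luciferase measured with ONE-Glo. Cytotoxicity was multiplexed using CellTiter-Fluor fluorescence.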

[15] = qHTS assay to identify small molecule antagonists of the estrogen receptor alpha (ER-alpha) signaling pathway using the BG1 cell line - cell viability counter screen (AID 743081);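 further: compound given together with 17beta-estradiol as the ER stimulus; series mostly up to about 70 µM; nearly all actives have a fitted effect of over 45% in size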
Aromatase (Homo sapiens) = Aromatase (Homo sapiens) (UniProt P11511); assay: qHTS assay to identify aromatase inhibitors (AID 743083); further: series mostly up to about 70 µM; nearly all actives have a fitted effect of over 55% in size
Chain of Aromatase (Homo sapiens) (P11511 whole entry, looked up): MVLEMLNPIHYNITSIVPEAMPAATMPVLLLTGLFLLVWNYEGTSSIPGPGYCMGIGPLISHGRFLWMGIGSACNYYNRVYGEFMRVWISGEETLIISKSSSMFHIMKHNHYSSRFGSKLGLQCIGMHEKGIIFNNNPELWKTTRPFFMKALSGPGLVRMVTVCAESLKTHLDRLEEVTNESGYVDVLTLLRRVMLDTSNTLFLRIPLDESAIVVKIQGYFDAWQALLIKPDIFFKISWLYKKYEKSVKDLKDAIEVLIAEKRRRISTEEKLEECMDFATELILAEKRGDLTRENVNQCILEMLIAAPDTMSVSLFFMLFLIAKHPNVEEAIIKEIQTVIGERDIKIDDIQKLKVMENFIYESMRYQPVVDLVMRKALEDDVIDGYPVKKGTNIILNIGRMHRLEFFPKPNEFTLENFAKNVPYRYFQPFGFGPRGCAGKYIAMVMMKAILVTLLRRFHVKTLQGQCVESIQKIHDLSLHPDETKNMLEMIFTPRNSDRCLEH

[16] = target: Androgen receptor (Homo sapiens) (UniProt P10275); assay: qHTS assay to identify small molecule antagonists of the androgen receptor (AR) signaling pathway (AID 743035; active means well fitted inhibition curve with a large enough effect in the signal ratio in the repeat runs, not every such curve was filed as active; the % refers to the signal ratio)
Chain of Androgen receptor (Homo sapiens) (P10275 whole entry, looked up): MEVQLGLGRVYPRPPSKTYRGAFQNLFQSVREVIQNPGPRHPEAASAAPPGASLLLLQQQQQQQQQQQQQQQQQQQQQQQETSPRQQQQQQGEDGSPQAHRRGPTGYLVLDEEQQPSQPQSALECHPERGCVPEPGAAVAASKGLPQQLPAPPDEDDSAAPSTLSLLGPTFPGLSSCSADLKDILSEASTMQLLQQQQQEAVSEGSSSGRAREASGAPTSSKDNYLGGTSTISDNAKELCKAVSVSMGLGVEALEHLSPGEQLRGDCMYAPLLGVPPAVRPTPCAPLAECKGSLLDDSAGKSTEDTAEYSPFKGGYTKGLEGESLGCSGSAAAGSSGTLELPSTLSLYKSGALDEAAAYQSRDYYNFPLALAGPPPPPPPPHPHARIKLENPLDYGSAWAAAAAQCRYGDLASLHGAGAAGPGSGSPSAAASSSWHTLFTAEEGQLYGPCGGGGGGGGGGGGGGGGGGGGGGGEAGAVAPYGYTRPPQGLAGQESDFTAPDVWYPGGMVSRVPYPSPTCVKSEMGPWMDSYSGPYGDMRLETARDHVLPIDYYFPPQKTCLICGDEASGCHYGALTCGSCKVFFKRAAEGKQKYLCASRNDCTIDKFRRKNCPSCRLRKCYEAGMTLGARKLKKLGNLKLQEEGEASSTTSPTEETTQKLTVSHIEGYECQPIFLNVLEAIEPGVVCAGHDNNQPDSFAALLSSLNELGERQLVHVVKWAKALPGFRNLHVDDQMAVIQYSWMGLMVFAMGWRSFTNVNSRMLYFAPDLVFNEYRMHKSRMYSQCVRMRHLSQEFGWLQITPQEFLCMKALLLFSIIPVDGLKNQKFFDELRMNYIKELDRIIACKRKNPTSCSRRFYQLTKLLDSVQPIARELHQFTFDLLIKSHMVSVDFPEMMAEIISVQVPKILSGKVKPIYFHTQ
Outline: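 R1881 agonist challenge of a HEK293 UAS-beta-lactamase AR reporter line in the presence of compound (16 h, 37C); signal taken as FRET fluorescence after 2 h with LiveBLAzer B/G substrate at room temperature.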

[17] = target: Androgen receptor (Homo sapiens) (UniProt P10275); assay: qHTS assay to identify small molecule agonists of the androgen receptor (AR) signaling pathway (AID 743036; active means well fitted activation curve with a large enough effect in the signal ratio in the repeat runs, with a control signal flat, not every such curve was filed as active; the % refers to the signal ratio)
Outline: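 HEK293 cells stably carrying a UAS-driven beta-lactamase reporter (GeneBLAzer AR-UAS-bla-GripTite) were plated at 2,000 cells/well, rested 4 h at 37C, then exposed to compounds in DMSO for 16 h. LiveBLAzer B/G FRET substrate was added for 2 h at room temperature; fluorescence read.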

[18] = target: Androgen receptor (Homo sapiens) (UniProt P10275); assay: qHTS assay to identify small molecule agonists of the androgen receptor (AR) signaling pathway using the MDA cell line (AID 743040; further: nearly all actives have a fitted effect of over 20% in size)
Outline: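 Cell-based luciferase reporter: MDA-kb2, MMTV promoter (AR + GR response elements). 16 h compound exposure at 37C; ONE-Glo, 30 min RT, luminescence.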

[19] = target: Androgen receptor (Homo sapiens) (UniProt P10275); assay: qHTS assay to identify small molecule antagonists of the androgen receptor (AR) signaling pathway using the MDA cell line (AID 743042; further: nearly all actives have a fitted effect of over 55% in size)
Outline: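 MDA-kb2 cells (human breast carcinoma, stably carrying an MMTV-luciferase reporter responsive to AR and GR) were plated at 3,000 cells/well and preincubated 5 hr at 37C, then given compound plus R1881 agonist for 16 h. ONE-Glo luminescence was read.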

Measured: Potency

N=c1ccn2c(n1)O[C@H]1[C@H](O)[C@@H](CO)O[C@H]12
active: [2] 211 nM and 193 nM | [3] 237 nM and 137 nM | [4] 266 nM and 172 nM | [7] 0.531 µM | [8] 531 nM and 545 nM
not listed: [16] | [17] | [18] | [19]
inactive: all other assays above

Cc1ncc(CO)c(C=O)c1O
not listed: [16] | [17] | [18] | [19]
inactive: all other assays above

C=C1[C@H]2CC[C@@H]3[C@H]2C(C)(C)CCC[C@]13C
not listed: [16] | [17] | [18] | [19]
inactive: all other assays above

C=C(C)C(=O)OCCOCC
not listed: [16] | [17] | [18] | [19]
inactive: all other assays above

NCc1ccccc1Sc1ccccc1CO
active: [2] 21.1 µM | [3] 5.96 µM | [4] 29.8 µM
not listed: [7]
inactive: all other assays above

CCOC(=O)COC(=O)c1cc(Oc2ccc(C(F)(F)F)cc2Cl)ccc1[N+](=O)[O-]
active: [2] 21.7 µM | [3] 12.2 µM | [4] 19.3 µM
not listed: [10] | [12] | [13] | [14] | Aromatase (Homo sapiens) | [16]
inactive: all other assays above

O=S(=O)(Oc1ccc(Cl)cc1)c1ccccc1
active: [3] 61.1 µM | [4] 54.5 µM
not listed: [13] | [16] | [17] | [18] | [19]
inactive: all other assays above
